tim23-1 inh = tim23-1 yeast growth inhibition. S. cerevisiae tim23-1 growth, BacTiter-Glo luminescence, 24 h. inhibition, % at 20 µM. hit rate 1.3% among 330,000;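 active = growth inhibition of the mutant yeast at or above 50%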;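 also: temperature-sensitive mutant grown at 25 °C; plate controls were DMSO-treated mutant yeast for no effect and medium wells lacking yeast for full effect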
TIM10 inh = TIM10 yeast growth inhibition | S. cerevisiae TIM10 strain growth, BacTiter-Glo luminescence, 24 h | hit rate 1.4% among 330,000 | inhibition, % at 10 µM;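 active = inhibition of 40% or more at the single tested concentration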;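 also: wild-type TIM10 isogenic control strain grown at permissive 25 °C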
PfHsp90 set2 = inhibits growth of yeast expressing Plasmodium falciparum Hsp90 | S. cerevisiae expressing PfHsp90, BacTiter-Glo ATP, 48 h; yeast lacking PDR1 and PDR3 efflux regulators | hit rate 0.32% among 310,000 | inhibition, % at 9.4 µM;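 active = every replicate shows inhibition above about 80%, whatever the replicate mean, limit read from the data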;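 also: 0% = DMSO neutral controls and 100% = 20 µM radicicol positive controls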
NLRP3 yeast inh = inhibitors of NALP3 inflammasome in yeast. hit rate 0.39% among 330,000. inhibition, % at 10 µM. AID 2825. Yeast reconstituted NLRP3/ASC/caspase-1, beta-gal luminescence, 24 h;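 active = inhibition of 50% or more; inactive = inhibition below 50%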;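 also: plate controls were induced DMSO wells for no effect and uninduced yeast grown without galactose for full effect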
tim10-1 inh = tim10-1 yeast growth inhibition; inhibition, % at 20 µM; hit rate 2.2% among 330,000; S. cerevisiae tim10-1 ts strain growth, BacTiter-Glo, 24 h;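 active = inhibition of at least 40%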;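 also: mutant grown at 25 °C; 0% = DMSO wells with yeast and 100% = wells holding no yeast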
SKKanGAS inh = blocks kanamycin growth of S. pyogenes SKKanGAS strain; hit rate 1.3% among 300,000; inhibition, % at 7.5 µM; BacTiter-Glo, 6 h;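 active = mean replicate score, as percent of positive control median, at least 50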;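 also: strain carries kanamycin resistance gene driven by streptokinase promoter and grows in 40 µg/ml kanamycin; loss of luminescence reflects streptokinase promoter inhibition or plain growth inhibition; 0% = median of DMSO wells and 100% = positive control at its reference dose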
tim10-1 confirm = confirmation of tim10-1 mutant yeast growth inhibitors; shares compounds with tim10-1 inh; S. cerevisiae tim10-1 ts strain growth, BacTiter-Glo, 24 h; inhibition, % at 20 µM; hit rate 56% among 7,400; AID 463213;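 active = inhibition of yeast growth at or above a set limit in either of two repeat tests at 20 µM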;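 also: tim10-1 mutant grown at permissive 25 °C to find synthetic lethal compounds; 0% = DMSO yeast wells and 100% = medium wells without yeast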
TIM10 conf = TIM10 yeast growth inhibition, confirmed | inhibition, % at 10 µM | shares compounds with TIM10 inh | S. cerevisiae tim10 strain growth, BacTiter-Glo luminescence, 24 h | AID 463215 | hit rate 63% among 4,600;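 active = inhibition of yeast growth at or above a set limit in either of two replicates at 10 µM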;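 also: this counterscreen used the strain with wild-type TIM10; 0% = yeast with DMSO and 100% = medium wells lacking yeast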
tim23-1 confirm = confirmation of tim23-1 mutant yeast growth inhibitors; shares compounds with tim23-1 inh; S. cerevisiae tim23-1 growth, BacTiter-Glo luminescence, 24 h; inhibition, % at 20 µM; hit rate 83% among 4,400; AID 463218;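 active = inhibition above about 39% in either of two replicate wells at 20 µM, limit read from the data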;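 also: temperature-sensitive tim23-1 mutant grown at 25 °C; 0% = DMSO wells with yeast and 100% = medium wells without yeast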
* = called active by the depositor; . = no result shown. Sampled rows, rich in hits. Any-hit rate of the full collection: about 4.6%.

SMILES	tim23-1 inh	TIM10 inh	PfHsp90 set2	NLRP3 yeast inh	tim10-1 inh	SKKanGAS inh	tim10-1 confirm	TIM10 conf	tim23-1 confirm
CCC(CC)C(=O)c1c[nH]c(C(=O)OC)c1	23	1	16	-4	13	3	.	.	.
Cc1cc(NC(=O)c2ccccc2Oc2ccccc2)no1	33	39	2	-14	44*	-3	31*	.	.
CC1(C)CC(=O)C=C(NC2=CC3OC(c4ccccc4)OCC3OC2=O)C1 (stereo not given)	59*	59*	28	5	68*	-2	58*	-1	56*
O=[N+]([O-])c1ccc(NC(=S)NCCc2ccc(F)cc2)cc1	74*	64*	14	34	75*	0	70*	-29	70*
Cc1nnc(NC(=O)c2ccc(S(=O)(=O)C(F)F)cc2)s1	7	-1	3	1	19	5	.	.	.
O=C(CN(Cc1ccc(F)cc1)C(=O)CCC(=O)Nc1nccs1)NCc1ccc(F)cc1	2	11	15	14	-15	-3	.	.	.
[O-][n+]1c2ccccc2cc2ccccc21	-20	13	-13	19	-31	2	.	.	.
Oc1c(C(c2ccccn2)N2CCC(Cc3ccccc3)CC2)cc(Cl)c2cccnc12 (stereo not given)	55*	27	.	15	43*	75*	28	.	68*
CC(=O)Nc1c2c(nn1-c1ccc(Cl)cc1)CSC2	5	-7	-14	9	2	-2	.	.	.
O=C1CC(c2cccc(Cl)c2)c2cc3c(cc2N1)CCC3 (stereo not given)	60*	13	-149	7	41*	-6	23	.	57*
Fc1ccccc1NC(=S)NCc1ccccc1	10	13	-3	2	17	8	.	.	.
CC(C)(C)N=Cc1c(O)ccc2oc3c(c12)CCCC3	63*	34	-14	9	41*	34	33*	.	64*
COc1cccc(NC(=O)CCCn2nc(C)c3c(C)n(-c4ccccc4)nc3c2=O)c1	11	3	16	2	8	3	.	.	.
NC(=O)c1cc(S(=O)(=O)N2CCCC2)ccc1OCCOc1ccccc1	13	8	1	3	18	.	.	.	.
COc1ccc(C(C[N+](=O)[O-])c2c(-c3ccccc3)cc3ccccn23)c(OC)c1 (stereo not given)	73*	60*	-9	13	70*	1	67*	67*	91*
Cc1csc(NC(=O)C2CCCN(S(=O)(=O)c3ccc(Br)s3)C2)n1 (stereo not given)	55*	2	13	6	46*	11	38*	.	51*
COc1ccc(C(=O)NC(=S)NCc2ccco2)cc1Br	54*	21	-31	25	46*	-6	38*	.	53*
O=C(CSc1nnc(NC(=O)c2c(F)cccc2F)s1)NCc1ccc(F)cc1	-1	-7	.	13	-8	-1	.	.	.
Oc1ccc(Cl)cc1-c1cc(-c2ccccc2)n[nH]1	60*	55*	4	14	43*	55*	36*	58*	22
COc1ccc(N2CCN(C(=O)c3ccc(Br)o3)CC2)cc1	23	5	0	7	17	-3	.	.	.
COc1ccc(S(=O)(=O)N2CCN(C(=O)c3oc4ccccc4c3C)CC2)cc1	53*	44*	16	31	57*	-2	43*	55*	54*
COc1ccc(Cl)cc1NCCC(O)c1ccc(F)cc1 (stereo not given)	18	6	-15	7	15	2	.	.	.
Cc1ccc(S(=O)(=O)N2CCN(C(=O)C3COc4ccccc4O3)CC2)cc1C (stereo not given)	20	5	.	24	21	-7	.	.	.
O=C(Nc1cccc(Cl)c1)c1ccc(Cn2cc(Cl)cn2)cc1	68*	73*	18	50	60*	16	47*	17	76*
COc1ccccc1OCCNC(=O)Nc1cc(F)c(F)cc1Cl	34	18	-13	29	33	-6	.	.	.

Assay outcomes from PubChem BioAssay.
